From PubChem
HepG2 tox-1 – HepG2 cytotoxicity, counter-screen for TGF-b inhibitors | HepG2 CAGA-GFP viability, ATP luminescence, 18 h | Potency, µM (top dose mostly 46.1 µM), inactives show at the highest dose activity change, negative = cytotoxicity, hits mostly cytotoxic | 410,000 tested, 0.76% active | AID 588856; also: potency is read from the fitted curve at half-maximal effect
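CellTiter-Glo luminescence gave cytotoxicity after 18 hours at 37 degrees C. The cells were HepG2 CAGA-GFP in 1% FBS DMEM, stimulated with 500 pg/mL TGF-beta after compound addition. %Activity was normalised to no-cell wells (complete cell-killing) and DMSO (no toxicity), and curves were fitted and classified.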
TGFb inhibitor – inhibitors of TGF-b signaling. Potency, µM (titrated, usually from 46.1 µM), for inactives: at the highest dose activity, negative = inhibition, most hits filed as inhibitors. HepG2 CAGA-GFP TGF-b/SMAD3 reporter, GFP fluorescence, 18 h; TGF-beta stimulated, 500 pg/mL final. 410,000 tested, 1.2% active; also: potency is read from the fitted curve at half-maximal effect; % is scaled to controls: 0 for no effect and ±100 for the full control effect; nearly all actives have a fitted effect of over 65% in size
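Per well, imaged GFP fluorescence of HEPG2 CAGA-GFP cells gives the signal; cells get compound, then TGF-beta (500 pg/mL final), 18 h at 37 degrees C; %Activity versus -TGF-beta and +DMSO controls.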
ATXN viability – cell viability loss in ATXN counter-screen; S2 cells (HEK-293 line with an ATXN2-luciferase reporter) viability, CellTiter-Fluor protease fluorescence, 24 h; Potency, µM (series often up to 56.7 µM), usual class: cytotoxic; 400,000 tested, 0.49% active; AID 651635; also: potency is read from the fitted curve at half-maximal effect; nearly all actives have a fitted effect of over 40% in size
ATXN2 expr inh – ATXN2 expression inhibition | Potency, µM (series often up to 57 µM), without a hit: top-dose activity change, negative = inhibition, actives largely listed as inhibitors | HEK-293 ATXN2-luciferase reporter, luminescence, 24 h | 360,000 tested, 0.72% active; also: potency is read from the fitted curve at half-maximal effect; % is scaled to controls: 0 for no effect and ±100 for the full control effect; nearly all actives have a fitted effect of over 55% in size
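qHTS (up to 57 uM final) was run with 24 h compound exposure of reporter cells at 37 °C. Each well was multiplexed: SteadyGlo luminescence measured ATXN2-luciferase expression after a fluorogenic Gly-Phe-AFC viability readout (25 uM final).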
Six1-Eya2 inh – blocks human Six1 binding to Eya2; 360,000 tested, 0.56% active; AlphaScreen GST-Six1/His-Eya2 binding, biochemical; hits give low values; Q15475+O00167; AID 651725; activity change, % (concentration not given with the values); in the data active = activity change below about -65%; inconclusive = mostly about -30% to -63%; also: % is scaled to controls: 0 for no effect and ±100 for the full control effect
Target sequence (O00167 whole entry, looked up): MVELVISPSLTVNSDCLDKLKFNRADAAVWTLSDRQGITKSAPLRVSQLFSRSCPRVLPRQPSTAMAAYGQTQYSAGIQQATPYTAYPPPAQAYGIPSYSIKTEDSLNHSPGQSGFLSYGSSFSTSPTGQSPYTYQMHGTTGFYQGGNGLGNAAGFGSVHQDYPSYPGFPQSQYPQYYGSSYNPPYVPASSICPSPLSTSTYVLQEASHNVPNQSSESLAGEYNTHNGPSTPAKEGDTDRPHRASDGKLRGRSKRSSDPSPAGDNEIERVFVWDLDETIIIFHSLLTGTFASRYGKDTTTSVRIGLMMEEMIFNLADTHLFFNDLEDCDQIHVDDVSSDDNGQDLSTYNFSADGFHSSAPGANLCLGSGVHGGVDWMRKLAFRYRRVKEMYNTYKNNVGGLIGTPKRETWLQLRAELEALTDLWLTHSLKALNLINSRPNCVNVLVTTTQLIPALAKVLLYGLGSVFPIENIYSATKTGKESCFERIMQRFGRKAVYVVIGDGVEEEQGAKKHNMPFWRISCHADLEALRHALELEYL
Target sequence (Q15475 whole entry, looked up): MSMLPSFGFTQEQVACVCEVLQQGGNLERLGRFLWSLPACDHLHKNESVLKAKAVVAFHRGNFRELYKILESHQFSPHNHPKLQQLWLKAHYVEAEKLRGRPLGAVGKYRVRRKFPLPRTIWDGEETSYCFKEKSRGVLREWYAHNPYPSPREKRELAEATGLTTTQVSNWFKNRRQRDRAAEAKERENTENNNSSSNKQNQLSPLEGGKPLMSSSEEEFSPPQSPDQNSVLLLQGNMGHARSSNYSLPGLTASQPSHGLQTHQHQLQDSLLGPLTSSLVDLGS
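AlphaScreen with GST-Six1 and His-Eya2 (5X mix: 250 nM and 500 nM), glutathione donor and nickel acceptor beads; buffer 50 mM Tris pH 8.0, 300 mM NaCl, 1 mM TCEP; 1 h at 37 C in the dark.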
CtBP-E1A inh – CtBP/E1A binding inhibition; AlphaScreen GST-E1A/His-CtBP binding, 1536-well; hits give low values; activity change, % (test concentration not listed); 340,000 tested, 0.49% active; AID 651724; in the data active = activity change below about -65%; inconclusive = mostly about -30% to -63%; also: % is scaled to controls: 0 for no effect and ±100 for the full control effect
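GST-E1A and His-tagged CtBP (125 nM each as 5X stock) were preincubated with pin-transferred compound for 2 h at 37 °C in the dark, then glutathione donor and nickel acceptor beads were added for 1 h before AlphaScreen reading.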
TGFb confirm – TGF-b pathway inhibition, cherry-pick retest | shares compounds with TGFb inhibitor | HepG2 CAGA-GFP TGF-b reporter, GFP fluorescence, 18 h; cells stimulated with TGF-beta, 500 pg/mL | Potency, µM (doses to about 46.1 µM), for inactives: at the top dose activity, negative = inhibition, hits mostly inhibitors | 1,600 tested, 63% active | AID 720534; also: potency is read from the fitted curve at half-maximal effect; % is scaled to controls: 0 for no effect and ±100 for the full control effect; nearly all actives have a fitted effect of over 65% in size
HepG2 tox-2 – counter-screen for TGF-b inhibitors: cytotoxicity in HepG2 cells; HepG2 CAGA-GFP viability, ATP luminescence, 18 h; cells stimulated with TGF-beta, 500 pg/mL; AID 720535; 1,600 tested, 27% active; shares compounds with TGFb inhibitor; Potency, µM (doses to about 46.1 µM), without a hit: top-dose activity, negative = cytotoxicity, actives largely listed as inhibitors; also: potency is read from the fitted curve at half-maximal effect; % is scaled to controls: 0 for no effect and ±100 for the full control effect; nearly all actives have a fitted effect of over 70% in size
CCL64 TGFb inh – orthogonal confirmation of TGF-b inhibitors in CCL64 cells; shares compounds with TGFb inhibitor; CCL64 CAGA-GFP reporter, TGF-b stimulated, GFP fluorescence, 18 h; Potency, µM (top dose mostly 46.1 µM), inactives show at the top dose activity, negative = inhibition, most hits filed as inhibitors; 1,600 tested, 41% active; AID 720536; also: potency is read from the fitted curve at half-maximal effect; nearly all actives have a fitted effect of over 65% in size
TGFb COP inh – blocks TGF-b signaling in HepG2 COP reporter | HepG2 COP-GFP TGF-b reporter, GFP fluorescence, 18 h; cells stimulated by added recombinant TGF-beta | Potency, µM (titrated, usually from 46.1 µM), inactives show at the top dose activity, negative = inhibition, actives largely listed as inhibitors | 1,600 tested, 3% active | shares compounds with TGFb inhibitor; also: potency is read from the fitted curve at half-maximal effect; nearly all actives have a fitted effect of over 70% in size
Active calls of the source: *; i = inactive; ? = inconclusive; / = no result given. Shown are actives, neighbours in structure and some others; about 2.8% of the full set was active somewhere. Unless noted, calls follow the shape of the dose curve; as a rule, active = well fitted curve in the direction sought with a large enough effect; inconclusive = small, poorly fitted or top-dose-only effect, or another doubt; inactive = no such curve, though single readings can be large; an effect the other way counts as inactive or inconclusive.

SMILES	HepG2 tox-1	TGFb inhibitor	ATXN viability	ATXN2 expr inh	Six1-Eya2 inh	CtBP-E1A inh	TGFb confirm	HepG2 tox-2	CCL64 TGFb inh	TGFb COP inh
O=C(C[C@H]1C/C=C\CC[C@H](Cc2ccc(F)cc2)C(=O)O[C@@H](c2ccccc2)CNC1=O)N[C@@H](CO)Cc1ccccc1	-114%	7.1µM*	?	?	4	/	?	?	13µM*	25%
COC(=O)[C@H](C)N(Cc1ccc(Cl)c(Cl)c1)S(=O)(=O)CCN1CCCC1	-17%	-2%	i	-14%	-3	-4	/	/	/	/
Cc1ccc(Cn2cc(CN3CC(N4CCN(CCO)CC4)CS3(=O)=O)nn2)cc1 (stereo not drawn)	/	/	i	13%	10	1	/	/	/	/
Cn1nnnc1SC(C(=O)Nc1cccc(C(F)(F)F)c1)c1ccccc1 (stereo not drawn)	-4%	11µM*	i	-13%	6	10	?	-21%	?	4%
Cc1ccc(-c2nc3ccc(Br)cn3c2Cc2cccc(F)c2)cc1	-11%	11µM*	i	68%	9	-23	?	-16%	?	-2%
CCN(CC)c1nc2ccccc2nc1C(=O)Nc1ccc(C(C)=O)cc1	-21%	0%	?	-17%	/	/	/	/	/	/
COc1ccc(C2CC(c3ccccc3)Oc3cc4c(cc32)OCO4)cc1 (stereo not drawn)	-24%	-26%	/	/	/	/	/	/	/	/
Clc1cccc(Nc2nc(-c3ccncc3)nc3ccccc23)c1	-41%	2%	?	?	-2	3	?	?	?	9%
O=C(OCC1CCCO1)c1ccc2c(c1)N(Cc1ccccc1F)C(=O)c1ccccc1S2(=O)=O (stereo not drawn)	-3%	0%	i	0%	/	/	/	/	/	/
COC(=O)Cc1cc(=O)n2[nH]c(C)c(-c3ccccc3)c2n1	3%	5%	i	1%	-2	1	/	/	/	/
CCc1ccc(S(=O)(=O)Nc2c(NC3CCCCC3)c3ccccc3oc2=O)cc1	-25%	16µM*	i	-12%	-5	4	?	-6%	13%	-6%
COc1ccc(C(c2c(O)ccc3ccccc23)N2CCOCC2)c(OC)c1 (stereo not drawn)	-114%	6.3µM*	/	-48%	-15	-7	?	23µM*	?	?
COc1ccc(CNS(=O)(=O)CCNCc2ccccc2OC)cc1	-18%	-11%	i	-5%	1	2	/	/	/	/
Nc1nn(S(=O)(=O)c2ccccc2)cc1-c1ccc([N+](=O)[O-])cc1	-19%	?	i	-13%	-20	0	16µM*	0%	-29%	-1%
O=C(NNc1ccc(Cl)cc1)c1c(F)cccc1Cl	8%	2%	i	-13%	-5	-2	/	/	/	/
CC(C)(C)OC(=O)N1CCC(NC(=O)c2[nH]cnc2C(=O)Nc2ccccc2)CC1	6%	13µM*	?	?	-9	-6	?	?	?	22%
CC(C)C[C@@H](CN1CCCC1CN1C(=S)NC[C@@H]1Cc1ccc(O)cc1)N1C[C@H](Cc2ccc(O)cc2)N(CC2CCCCC2)C1=S (stereo partly drawn)	-100%	10µM*	?	?	-6	-5	8.2µM*	?	?	?
OC[C@@H]1[C@@H](c2ccccc2)C(c2cccc(Cl)c2)=NN1c1ccccc1	-115%	?	/	-31%	57	55	/	/	/	/
COc1ccc(CC2S/C(=N/N=C/c3ccc(O)cc3)NC2=O)cc1 (stereo not drawn)	20%	35%	i	4%	0	-1	/	/	/	/
OC(c1cc(-c2ccc(C(F)(F)F)cc2)nc(C(F)(F)F)c1)C1CCCCN1 (stereo not drawn)	-84%	2.8µM*	3.2µM*	/	9	/	6.5µM*	23µM*	23µM*	?
C[C@H](NC(=O)c1nc[nH]c1C(=O)NCCCCCNC(=O)OC(C)(C)C)C(=O)OC(C)(C)C	-31%	?	?	-27%	1	1	-11%	-3%	?	-1%
Cc1nn(Cc2ccc(Cl)cc2Cl)c(C)c1NC(=O)c1ccc(COc2cc(Cl)ccc2Cl)o1	-17%	-18%	i	-22%	-7	-4	/	/	/	/
O=C(/C=C/c1cccnc1)c1ccc(NC(=O)c2cccc(Br)c2)cc1	-13%	7%	i	-24%	5	4	/	/	/	/
COc1ccccc1C(=O)Nc1c(C(=O)Nc2ccccc2F)oc2ccccc12	-6%	15%	i	1%	/	/	/	/	/	/
COc1ccc(O)c(-c2cc(-c3ccccc3Cl)[nH]n2)c1	-63%	7.9µM*	?	-6%	-15	-16	18µM*	?	26µM*	30%
CN1CCN(C2=C(NS(=O)(=O)c3cccs3)C(=O)c3ccccc3C2=O)CC1	-27%	?	i	?	-13	-23	/	/	/	/
Cc1cc(C)cc(C(=O)NCc2nc(-c3cccc(NC(=O)c4ccccn4)c3)oc2C)c1	/	/	i	/	/	/	/	/	/	/
CCc1ccc(-n2nc(CO)c(C(=O)NCc3ccccc3Cl)n2)cc1	3%	-24%	/	/	/	/	/	/	/	/
